Tgondii IFNg – inhibitors of Toxoplasma gondii growth with IFN-gamma. Toxoplasma gondii growth in IFN-gamma-treated host cells; stronger effect = lower value. activity change, negative = inhibition, % (test concentration not listed). 69,000 tested, 3.8% active. AID 1259416; in the data active means activity change below about -70%, passing the limit was not always enough;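 further: host cells are HeLa cells infected with Toxoplasma gondii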
An asterisk follows results filed as active; ! = repeats disagree. Shown is part of a subset that was picked to be rich in hits.

How did C=C[C@H]1CN2CC[C@H]1C[C@@H]2[C@@H](O)c1ccnc2ccc(OC)cc12 do in these assays?
Tgondii IFNg: -88*!

Results for COc1ccc(Cc2cc(=O)[nH]c(NCCc3cnccn3)n2)cc1 ?
Tgondii IFNg: 13

How did CCc1ccc(C(=O)Nc2ccc(-c3nc(Cn4cc(C)cn4)c(C)o3)cc2)cc1 do in these assays?
Tgondii IFNg: 27

How did O=C(Cc1ccc(F)cc1)NCCNC(=O)c1nc(-c2cccs2)no1 do in these assays?
Tgondii IFNg: 8

What do the screens show for `COc1ccc(COc2cc3oc(=O)c4cc(C(C)O)ccc4c3cc2OC)cc1` (stereo not given)?
Tgondii IFNg: -6

What do the screens show for `CN1CCN(c2ccc(CNC(=O)c3csc4ccccc34)cc2)CC1`?
Tgondii IFNg: -44

How did COc1cc(NC(=O)N[C@@H](Cc2ccccc2)C(=O)O)cc(OC)c1 do in these assays?
Tgondii IFNg: -32

What do the screens show for `CC(C)(C)c1ccc(-c2nc(-c3ccc(Cl)cc3)no2)cc1`?
Tgondii IFNg: -23

What do the screens show for `CCc1nc(CN(C)C(=O)c2cc(-c3ccccc3)no2)no1`?
Tgondii IFNg: 6

What do the screens show for `COc1cc(OC)cc(C(=O)N2CCC3(CC2)Nc2ccc(Cl)cc2-n2cccc23)c1`?
Tgondii IFNg: -9

How did O=C(O)CCNC(=O)c1ccccc1 do in these assays?
Tgondii IFNg: 11

What do the screens show for `CC(C)Cc1cc(CN2CCCC(OCc3cccnc3)C2)[nH]n1` (stereo not given)?
Tgondii IFNg: 0

How did CCc1nnc2n1CC(c1ccc(NC(=O)c3cccc(OC)c3)cc1)CC2 (stereo not given) do in these assays?
Tgondii IFNg: 22

Results for Cc1cccc(N2CCN(C(c3ccccc3)c3nnnn3Cc3ccco3)CC2)c1C (stereo not given) ?
Tgondii IFNg: -13

What do the screens show for `O=C(CC1CCCC1)N1CCC2(CC1)Nc1ccc(Cl)cc1-n1cccc12`?
Tgondii IFNg: 59

How did O=C1CCC2C(CCN2c2ncccn2)N1c1cccnc1 (stereo not given) do in these assays?
Tgondii IFNg: 4

How did Cc1cc(C)c2c(NCc3ccc(C)o3)nn(C(=O)c3ccno3)c2n1 do in these assays?
Tgondii IFNg: 20

Results for N#Cc1ccc(-c2ccc3c(c2)[C@H]2[C@H](CCN2C(=O)C2CCCCC2)[C@@H](CO)N3)cc1 ?
Tgondii IFNg: -63

How did Cc1ccc(-c2coc(-c3ccc(NC(=O)Nc4ccc(F)cc4)cc3)n2)cc1 do in these assays?
Tgondii IFNg: 29

How did CC1(C)NC(=O)N(CCCC(=O)O)C1=O do in these assays?
Tgondii IFNg: 34

How did CN(Cc1cc(-c2cccs2)n[nH]1)C(=O)C1=NNC(=O)CC1 do in these assays?
Tgondii IFNg: 0

Results for CC(C)c1cc(C(=O)NCc2cc(-c3ccco3)on2)n(C)n1 ?
Tgondii IFNg: 3

Results for CC(C)N1CCc2ncn(C(C)C)c2C1C(=O)NCCc1ccccc1 (stereo not given) ?
Tgondii IFNg: 7

How did CC1CCN(S(=O)(=O)c2ccc3c(c2)CCC(=O)N3CC(=O)Nc2cccnc2)CC1 do in these assays?
Tgondii IFNg: -9

How did CC(C)(C)c1nnc(NC(=O)C2CC(=O)N(CCc3c[nH]c4ccc(F)cc34)C2)s1 (stereo not given) do in these assays?
Tgondii IFNg: 74

What do the screens show for `CC(C)N=c1cc2n(-c3ccc(Cl)cc3)c3ccccc3nc-2cc1Nc1ccc(Cl)cc1`?
Tgondii IFNg: -71*!

Results for CCS(=O)(=O)N1C[C@H]2COC[C@@H](CC(=O)N3CCCC3)[C@H]2C1 ?
Tgondii IFNg: -17

What do the screens show for `COc1ccc(C2NC(C(=O)O)Cc3c2[nH]c2ccccc32)cc1CN1CCN(c2ccc(F)cc2)CC1` (stereo not given)?
Tgondii IFNg: 2

How did CN(Cc1ccc2nccnc2c1)Cc1cc2n(n1)CCNC2 do in these assays?
Tgondii IFNg: -2

What do the screens show for `CCN1C(=O)N(Cc2cccc(OC)c2)C(=O)C12CCN(Cc1nc3ccccc3nc1C)CC2`?
Tgondii IFNg: 9

Results for O=C(c1ccco1)N1CCc2c([nH]c3ccccc23)C1c1ccc(Cl)cc1 (stereo not given) ?
Tgondii IFNg: -88*

How did COc1ccccc1C(=O)Nc1ccc(-c2nc(Cn3cccn3)c(C)o2)cc1 do in these assays?
Tgondii IFNg: -25

How did Cc1ccc(S(=O)(=O)Nc2ccc3c(c2)C(=O)N([C@H](C)CO)C[C@H](C)[C@@H](CN(C)Cc2ccc(C(F)(F)F)cc2)O3)cc1 do in these assays?
Tgondii IFNg: 14

What do the screens show for `C[C@@H]1CN([C@@H](C)CO)S(=O)(=O)c2ccc(C#CC3(O)CCCC3)cc2O[C@@H]1CN(C)C(=O)Nc1cccc(F)c1`?
Tgondii IFNg: -104*

What do the screens show for `Cc1cc(CN2CCc3cnn(C)c3C2COCC2CC2)oc1C` (stereo not given)?
Tgondii IFNg: 2

Results for COc1ccc(-n2c(=O)c(C(=O)NC3CCCC3)c(O)c3cccnc32)cc1 ?
Tgondii IFNg: 29

Results for CCc1ccc(S(=O)(=O)N2CCc3nc(-c4ccc(OC)c(OC)c4)sc3C2)cc1 ?
Tgondii IFNg: 21

How did CCc1ccccc1S(=O)(=O)NCC(c1cccnc1)c1cn(C)c2ccccc12 (stereo not given) do in these assays?
Tgondii IFNg: -83*

Results for O=C(NCC[C@@H]1CC[C@@H](NC(=O)C2CCOCC2)[C@H](CO)O1)c1cc(Cl)cc(Cl)c1 ?
Tgondii IFNg: 21

How did CCN(CC)C(=O)Cn1nc2c(C)cc3ccc(OC)cc3n2c1=O do in these assays?
Tgondii IFNg: -9

What do the screens show for `COc1ccc(-c2ccc3ncc4c(c3c2)n(-c2ccc(N3CCNCC3)c(C(F)(F)F)c2)c(=O)n4C)cn1`?
Tgondii IFNg: -90*

Results for CN(C)S(=O)(=O)N1CCN(C(=O)Cn2c(-c3ccc(F)cc3)cc3cccnc32)CC1 ?
Tgondii IFNg: -67

What do the screens show for `O=C(c1ccc(Br)cc1)N1CCc2c([nH]c3ccccc23)C1c1ccc(Cl)cc1` (stereo not given)?
Tgondii IFNg: -95*

How did Cc1cc(C)cc(S(=O)(=O)N2CCc3nc(-c4ccccc4)sc3C2)c1 do in these assays?
Tgondii IFNg: -17

How did COC(=O)C(O)(NC(=O)COc1ccccc1)C(F)(F)F (stereo not given) do in these assays?
Tgondii IFNg: 47

How did Cc1oc(-c2ccc(C(=O)NCCN3CCCC3)cc2)nc1CN1CCN(c2ccccc2)CC1 do in these assays?
Tgondii IFNg: -76*

What do the screens show for `CO[C@@H]1CC[C@@H]2[C@@H]1OCCN2C(=O)c1cn2cc(Cl)ccc2n1`?
Tgondii IFNg: -9

What do the screens show for `COc1ccc(-c2ccc(Nc3ccc(C(=O)N4CCCCCC4)cc3)nn2)cc1`?
Tgondii IFNg: -84*

Results for COc1cccc(-c2nccc(C3CCCN3C(=O)c3ccc4ncccc4c3)n2)c1 (stereo not given) ?
Tgondii IFNg: 28

Results for CCCCOCC1CC(CC#CCN2CCCCC2)C(=O)O1 (stereo not given) ?
Tgondii IFNg: 2

What do the screens show for `CC1=NOC(C(=O)N2CCC(c3nn(C)c(=O)n3-c3ccccc3)CC2)C1` (stereo not given)?
Tgondii IFNg: -28

How did O=C(c1ccco1)N1CCN(C(=O)c2cc3cccnc3n(Cc3ccc(F)cc3)c2=O)CC1 do in these assays?
Tgondii IFNg: -15

How did CC(C)CCNC(=O)CC1Nc2c3ccccc3nc(=S)n2C1=O (stereo not given) do in these assays?
Tgondii IFNg: -2
